About 83,000 compounds went through this panel and 20% of them were active in at least one assay; those are over-represented in the sample as a whole.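 The endpoint reported here, percent growth, reads 100 for growth as untreated, 0 for no net growth and -100 for all cells dead.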 The source made the active and inactive calls. Rule for the calls: active = growth percent below 10; inactive = the rest.
What follows are compounds tested on SNB-19 CNS (assay: NCI-60 one-dose screen, 48 h (100 = growth as untreated, 0 = no growth, -100 = all killed)). Details: 10 µM unless noted.
`CC(O)C(NC(=O)C1CCCN1C(=O)CNC(=O)C1CC(=O)NCC(=O)NC(Cc2c[nH]c3ccccc23)C(=O)NC(Cc2ccc(O)cc2)C(=O)NCC(=O)NC(CO)C(=O)NC(CCC(N)=O)C(=O)NC(Cc2c[nH]c3ccccc23)C(=O)N1)C(=O)NCC(=O)NC(CCC(N)=O)C(=O)NC(CCCNC(=N)N)C(=O)NC(CC(=O)O)C(=O)O` (configuration not stated) was tested, and the growth was 96.6% (inactive). For `COc1ccc(C(=O)/C=C/c2ccc(OCc3ccc(Cl)cc3)c(OC)c2)cc1OC`, the growth was 72.3% (inactive). For `c1ccc(CNc2ncnc3ccc(-c4cnc5[nH]ncc5c4)cc23)cc1`, the growth was 72.7% (inactive). In the case of `O=C(CCN1C(=O)/C(=C/c2ccccc2)SC1=S)N1CCOCC1`, the growth was 101% (inactive). In the case of `OC1CCN(CCCOc2c3ccccc3nc3c2oc2ccc(Cl)cc23)CC1`, the growth was 21.8% (inactive). In the case of `CN1C(=O)N(c2ccccc2)C2N=C(N/N=C/c3ccccc3)SC21` (configuration not stated), the growth was 53% (inactive). With `CN(C)c1ccc(-c2c(NC(C)(C)C)nc3c(OCCc4ccccc4)cccn23)cc1` the growth was 19.3% (inactive). `CN1C(=S)N(C)C2C1NN=C1SC(c3ccccc3)=CC(=O)N12` (configuration not stated) was tested, and the growth was 98.9% (inactive). With `C#Cc1nc(C2=C(C)C(=N\O)/C(=N/O)C2)cs1` the growth was 95.6% (inactive). With `C[C@@H](Nc1c(C#N)cnc2ccc(-c3cnc(N)nc3)cc12)c1ccccc1` the growth was 26.3% (inactive). In the case of `O=C1Nc2ccc(Cl)cc2/C1=C/c1ccc(OCC(=O)c2ccc(Br)cc2)cc1`, the growth was 89.7% (inactive). For `CCN1C(=S)N(CC)C2C1N=C(SC)N2/N=C/C=C/c1ccccc1[N+](=O)[O-]` (configuration not stated), the growth was 103% (inactive).
